Assay outcomes: PubChem, ICCB-Longwood Screening Facility, Harvard Medical School
VACV E9 pol inh = inhibitors of vaccinia virus processive DNA synthesis (E9 polymerase); in vitro processive DNA synthesis, absorbance read-out; hits give low values; AID 493162; normalized absorbance, % (concentration not given with the values); actives 0.94% (n = 46,000); in the data active = normalized absorbance mostly below about 85%, no sharp cut-off; inactive = mostly above about 86%
* hit, by the source's call. Shown is part of a subset that was picked to be rich in hits.

COc1ccc(NC2CC(C)Nc3ccc(OC)cc32)cc1 (stereo not drawn) was read as VACV E9 pol inh 103.
`Cc1nn(-c2ccccc2)c2sc(C(=O)O)cc12` gave VACV E9 pol inh 98.
`Cc1ccc(C)c2[nH]c(=O)c(CCNC(=O)C(C)(C)Oc3ccc(Cl)cc3)cc12` gave VACV E9 pol inh 99.
Cc1c(N=Cc2cc(Br)cc(Br)c2O)cccc1C(=O)O was read as VACV E9 pol inh 45*.
`NC(=O)CCNC(=O)C(c1ccccc1)c1ccccc1` gave VACV E9 pol inh 99.
For C(=C\c1cccs1)/c1ccccc1 the results were VACV E9 pol inh 100.
`CC(=O)n1c(=O)n(C(C)=O)c2ccccc21` gave VACV E9 pol inh 89.
Screening Cn1c(-c2ccc3ccccc3n2)[n+](C)c2ccccc21 returned VACV E9 pol inh 100.
`c1ccc(CCNc2nc3ccccc3s2)cc1` gave VACV E9 pol inh 101.
Screening O=C(O)COCC(=O)Nc1ccc(Br)cc1 returned VACV E9 pol inh 96.
Screening Cc1cc(Nc2ccc(O)cc2)c2ccccc2n1 returned VACV E9 pol inh 84.
`CCc1sc2sncc2c1Br` gave VACV E9 pol inh 81*.
For Oc1c(Cl)cc(Cl)cc1/C=N/c1nc2c(s1)CCCC2 the results were VACV E9 pol inh 97.
Screening CCOc1ccc2nc(Nc3nc(O)cc(=O)[nH]3)nc(C)c2c1 returned VACV E9 pol inh 100.
For O=C(CSc1c2c(nc3ccccc13)CCCC2)NC1CCCCC1 the results were VACV E9 pol inh 98.
For Cc1cccc(N2CCN(C(=O)CN3C(=O)CCSc4ccccc43)CC2C)c1 (stereo not drawn) the results were VACV E9 pol inh 107.
Screening CC1CC(=O)c2cnc(N3CCc4ccccc43)nc2C1 (stereo not drawn) returned VACV E9 pol inh 100.
COc1ccc(NC(C)=O)cc1C was read as VACV E9 pol inh 101.
Screening O=C(CSC1=NCCc2ccccc21)c1ccccc1Cl returned VACV E9 pol inh 87.
`CN[C@@H]1CC2(C)OC([C@@H]1OC)n1c3ccccc3c3c4c(c5c6ccccc6n2c5c31)C(=O)NC4` (stereo partly drawn) gave VACV E9 pol inh 56*.
`CCN1CCN(c2ccc(Nc3ccnc4cc5ccccc5cc34)cc2)CC1` gave VACV E9 pol inh 14*.
Screening CSc1nc(N)c(C#N)s1 returned VACV E9 pol inh 101.
For CCNc1cc(N)[n+](CC)c2n[nH]c(/N=C/c3cc(Cl)cc(Cl)c3O)c12 the results were VACV E9 pol inh 69*.
`CCN1C(=O)C(=Cc2ccc(N3CCOCC3)cc2OC)C(=O)N(CC)C1=S` gave VACV E9 pol inh 102.
Screening O=C(CCC1CC(=O)Nc2ccccc21)NCc1ccccc1 (stereo not drawn) returned VACV E9 pol inh 84.
`COc1ccc(-c2cc3ccccn3c2C(=O)c2cccnc2)c(OC)c1` gave VACV E9 pol inh 44*.
Cc1nnc(NC(=O)CSc2c[nH]c3ccccc23)s1 was read as VACV E9 pol inh 87.
Screening CN1C(=O)/C(=C\c2ccccc2)Sc2ccc(C(=O)NC3CCCCC3)cc21 returned VACV E9 pol inh 81.
`NC(=O)c1ccccc1N=c1cc(-c2ccccc2)oc2ccc(Cl)cc12` gave VACV E9 pol inh 100.
`Cn1c(C(=O)NCCc2ccc(Cl)cc2)cc2c(=O)n(C)c3ccccc3c21` gave VACV E9 pol inh 100.
For CCOC(=O)N1CCN(c2cc(NCCC(=O)O)c3c4c(onc24)-c2ccccc2C3=O)CC1 the results were VACV E9 pol inh 70*.
`CN1/C(=C\C=C2C(=O)c3ccccc3C2=O)Sc2ccccc21` gave VACV E9 pol inh 104.
CCC(=O)NCCc1nc2ccccc2n1C was read as VACV E9 pol inh 101.
`Cc1ccc(C(=O)NCS(=O)(=O)c2ccccc2)cc1` gave VACV E9 pol inh 101.
For O=C(Nc1cc(Cl)ccc1C(=O)O)c1ccc(F)cc1 the results were VACV E9 pol inh 95.
Screening S=c1n(CN(Cc2ccccc2)Cc2ccccc2)nnn1-c1ccccc1 returned VACV E9 pol inh 100.
For O=C(OCc1ccccc1F)C1CCCC1 the results were VACV E9 pol inh 105.
`Cc1cc(C)nc(/N=C(\N)Nc2ccccc2)n1` gave VACV E9 pol inh 41*.
For S=c1nc2[nH]c(=S)[nH]c(=S)c2c(-c2ccco2)[nH]1 the results were VACV E9 pol inh 60*.
Screening CCOc1ccc(-c2nc3ccc(Br)cc3c(C(=O)O)c2C)cc1 returned VACV E9 pol inh 101.
Screening O=C(OCc1ccccc1)c1ccc2ccccc2n1 returned VACV E9 pol inh 99.
`Cc1ccc(OCC(=O)NC(Cc2c[nH]c3ccccc23)C(=O)O)cc1` (stereo not drawn) gave VACV E9 pol inh 94.
Cc1cccc(NC(=O)Nc2cccc(C)c2)c1 was read as VACV E9 pol inh 105.
c1ccc(-c2nc(N3CCCC3)nc3ccccc23)cc1 was read as VACV E9 pol inh 99.
`Cc1ccc(C2=C/C(=C/c3ccc(-c4cccc(C(=O)O)c4)o3)C(=O)O2)cc1` gave VACV E9 pol inh 100.
CCC(Sc1nnc(-c2c[nH]c3ccccc23)n1C)C(=O)OC (stereo not drawn) was read as VACV E9 pol inh 104.
`COc1ccc(OCc2c(C#N)c3ccccc3n2C)cc1` gave VACV E9 pol inh 99.
For Cn1ccnc1C(=O)c1cc(-c2ccco2)nc2ccccc12 the results were VACV E9 pol inh 84.
CN1CCN(c2nnc(-c3ccccc3)c3ccccc23)CC1 was read as VACV E9 pol inh 101.
CCc1ccc(NC(=O)CSc2nccn2-c2ccccc2)cc1 was read as VACV E9 pol inh 101.
Screening O=C(Cn1cc(/C=C2/C(=O)Nc3ccccc32)c2ccccc21)NCC1CCCO1 (stereo not drawn) returned VACV E9 pol inh 88.
For O=C(Nc1ccc(Cl)cc1)C1=Cc2ccccc2OC1 the results were VACV E9 pol inh 65*.
Screening Cc1nn(-c2ccccc2)c(C)c1Sc1ccccc1 returned VACV E9 pol inh 100.
CCn1cc(C(=O)NN)c(=O)c2cc(F)c(N3CCCC3)cc21 was read as VACV E9 pol inh 100.
Screening O=C(NCCCc1ccccc1)C1CCCN(S(=O)(=O)N2CCCCC2)C1 (stereo not drawn) returned VACV E9 pol inh 80.
Screening CC(Nc1cc(C)ccn1)=C(C#N)C#N returned VACV E9 pol inh 63*.
`CC(=O)Nc1ccc(N=Cc2ccc(OC(=O)c3cccnc3)cc2)cc1` gave VACV E9 pol inh 100.
`O=C(CC(NC1CCCCC1)C(=O)O)c1ccc(C2CCCCC2)cc1` (stereo not drawn) gave VACV E9 pol inh 95.
Screening CCCCN1C(=O)/C(=C(\C#N)C(N)=O)c2ccccc21 returned VACV E9 pol inh 100.
`Nc1nnc(SCC(=O)NCc2ccco2)s1` gave VACV E9 pol inh 100.
For COc1ccc(NC(=O)c2ccccc2Nc2ccccc2)cc1 the results were VACV E9 pol inh 104.
For COC(=O)c1ccc2nc(NC(=O)CCOc3ccccc3)sc2c1 the results were VACV E9 pol inh 102.
Cc1cccc(NC(=O)c2ccc(=O)[nH]c2)c1 was read as VACV E9 pol inh 101.
CCc1ccc(-c2ncnn2-c2cccc(Cl)c2C)cc1 was read as VACV E9 pol inh 100.
O=C(Nc1ccc2c(c1)OCO2)C12CC3CC(CC(C3)C1)C2 was read as VACV E9 pol inh 93.
NC(=O)C[n+]1ccn2c(NC3CCCCC3)c(-c3ccccc3O)nc2c1 was read as VACV E9 pol inh 97.
For CCN1CCCC1CNC(=O)c1cc2c(s1)-c1ccccc1SC2 (stereo not drawn) the results were VACV E9 pol inh 73*.
`CCOC(=O)c1c(NC(C)=O)sc(Br)c1-c1ccc(C)cc1` gave VACV E9 pol inh 89.
